# Data from PubChem BioAssay (NCI).
# About 83,000 compounds went through this panel and 20% of them were active in at least one assay; those are over-represented in the sample as a whole.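 Activity criterion: percent growth below 10, measured after cells in 96-well plates were exposed to a single compound concentration for 48 hours.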 A number with no mark means an inactive call. The source made the active and inactive calls.
# Tests used:
# Assay in all cases: NCI-60 one-dose screen, 48 h (100 = growth as untreated, 0 = no growth, -100 = all killed)
# Conditions in all cases: 10 µM unless noted
# T-47D breast = tested on: T-47D breast
# BT-549 breast = tested on: BT-549 breast
# SW-620 colon = tested on: SW-620 colon
# MCF7 breast = tested on: MCF7 breast
# HCT-116 colon = tested on: HCT-116 colon
# HCC-2998 colon = tested on: HCC-2998 colon
# KM12 colon = tested on: KM12 colon
# MDA-MB-435 melanoma = tested on: MDA-MB-435 melanoma
SMILES,growth (T-47D breast),growth (BT-549 breast),growth (SW-620 colon),growth (MCF7 breast),growth (HCT-116 colon),growth (HCC-2998 colon),growth (KM12 colon),growth (MDA-MB-435 melanoma)
NC(=O)[C@@H]1CC2CCC1C2 (stereo partly drawn),113%,94.2%,94%,103%,101%,121%,102%,
c1ccc(C2Cc3ccccc3C2=NC2CCCCC2)cc1 (stereo not drawn),93.5%,88.3%,119%,86.1%,96.9%,108%,112%,
Nc1c(Cl)cc(N=Nc2ccccc2)cc1Cl,49.6%,,88.8%,19.7%,67.4%,87.1%,85.7%,105%
Oc1ccccc1/C=N\NC(=S)Nc1ccc(F)cc1,42%,,41.5%,16.9%,25.8%,39.7%,23.2%,21.8%
COc1ccc(/C=C/C(=O)c2ccc([N+](=O)[O-])cc2)cc1,98%,,111%,96%,99.2%,105%,98.6%,106%
O=C1C=Cc2ncccc2C1=O,66.6%,95.5%,,12.5%,27.1%,110%,104%,58.2%
NC1=NN=C2N(N)C(=O)c3cnn(-c4ccccc4)c3N2c2nc(-c3ccccc3)cc(-c3ccccc3)c21,,108%,104%,65.5%,93.7%,107%,103%,108%
Cn1cc(-c2csc(-c3cn(CCN)c4ccc(F)cc34)n2)c2cccnc21,,89.1%,52.6%,36.2%,77.1%,91.1%,47.7%,53.5%
O=C1C=C(C(O)c2ccc(O)cc2)C(=O)c2ccccc21 (stereo not drawn),80.2%,88.1%,97.4%,94.1%,96.1%,97%,107%,
Brc1ccc(Cn2nnnc2-c2ccn(-c3ccccc3)n2)cc1,57.7%,76.8%,,77.7%,49.4%,80.1%,80.6%,85%
C[N+](C)(CCCCCC[N+](C)(C)C1c2ccccc2-c2ccccc21)C1c2ccccc2-c2ccccc21,108%,117%,106%,103%,101%,110%,111%,
Cc1nn(-c2ccc(Cl)cc2)c(=O)n1CCn1cnc2ccccc21,90.8%,97.5%,,95.5%,97.5%,104%,121%,100%
O=C(N/N=C\c1c(O)ccc2ccccc12)C1CC1,53.6%,,51.7%,31.1%,13.1%,101%,51.6%,64.9%
COc1c(N)c2c(c([N+](=O)[O-])c1OC)C(=O)OC2,101%,,106%,100%,102%,105%,107%,106%
O=[N+]([O-])c1cc(S(=O)(=O)c2ccc(F)c([N+](=O)[O-])c2)ccc1F,95.8%,107%,48%,58.5%,,112%,80.2%,103%
Cc1cc(C)nc(NC(N)=NCCc2ccccc2)n1,36.1%,,32.2%,17.3%,27.9%,94.5%,22.5%,-7.44% (active)
CC(C)(C)CC(C)(C)c1ccc(OCCOCC[N+](C)(C)CC(=O)[O-])cc1,103%,125%,101%,105%,107%,108%,112%,
[B-][N+](CC)(CC)c1ccccc1,102%,99.3%,109%,95.9%,100%,105%,105%,
C=C(C)[C@@H]1CC[C@]2(CN)CC[C@]3(C)[C@H](CC[C@@H]4[C@@](C)(CCCN)[C@H](C(=C)C)CC[C@]43C)[C@@H]12,88.6%,92.1%,88.9%,71.8%,50.1%,77%,88.1%,96.2%
Oc1cccc2oc(=S)[nH]c12,104%,,108%,101%,107%,100%,115%,115%
CC1(C)c2ccccc2C(=O)C1(Br)Cc1ccccc1 (stereo not drawn),,105%,36.6%,81.3%,54.9%,78.4%,90.9%,61.3%
Cn1cc(-c2csc(-c3c[nH]c4ccccc34)n2)c2cccnc21,,49.6%,29.6%,13.6%,30.5%,33.2%,32.5%,-13.9% (active)
COc1cc2c(cc1OC)C(=O)/C(=C/c1cc(-c3ccc4c(c3)OCO4)n[nH]1)C2,,-47.8% (active),-84.9% (active),0.343% (active),-61% (active),89.3%,-82.3% (active),17.3%
Nc1c(C(=O)Nc2cccc(Cl)c2)sc2ncc(Cl)cc12,,68.8%,66.6%,84%,19.6%,78.2%,63.3%,77.5%
CCc1cccc(CC)c1NC(=O)c1sc2nc3c(cc2c1N)CCCC3,,74.8%,70.8%,42.5%,71%,95.4%,70%,7.29% (active)
CN(CSc1ccc(Cl)cc1)c1ccc(CSc2ccc(Cl)cc2)cc1,,51.4%,67.5%,51.8%,58.1%,85.3%,46.1%,45.8%
C=C(C)[C@@H]1CC[C@]2(C)CC[C@]3(C)[C@H](CC[C@@H]4[C@@]5(C)CCCNC(C)(C)[C@@H]5CC[C@]43C)[C@@H]12,,101%,2.47% (active),33.3%,5.39% (active),66%,66.8%,84.6%
O=[N+]([O-])c1ccc(N/N=C(\C(=N/Nc2ccc([N+](=O)[O-])cc2[N+](=O)[O-])c2ccccc2)c2ccccc2)c([N+](=O)[O-])c1,,,72.8%,96.3%,65%,89.6%,88.5%,77.8%
Cc1nc([P+](c2ccccc2)(c2ccccc2)c2ccccc2)c(Sc2sc(-c3ccccc3)nc2[P+](c2ccccc2)(c2ccccc2)c2ccccc2)o1,,-0.458% (active),9.8% (active),8.1% (active),3.77% (active),15.2%,-0.528% (active),-9.1% (active)
